# Measurements taken from PubChem BioAssay (NCI).
# The panel holds about 83,000 compounds, 20% with a hit somewhere; the sample as a whole holds those more often.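 In brief: 96-well plates, 48 h treatment, single concentration, percent growth endpoint.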 A number with no mark means an inactive call. The source made the active and inactive calls. The calls were made as follows: active = growth percent below 10; inactive = the rest.
# How the values were obtained:
# Assay in all cases: NCI-60 one-dose screen, 48 h (100 = growth as untreated, 0 = no growth, -100 = all killed)
# Conditions in all cases: 10 µM unless noted
# SK-MEL-2 melanoma = test system: SK-MEL-2 melanoma
# EKVX NSCLC = test system: EKVX NSCLC
# UO-31 renal = test system: UO-31 renal
# TK-10 renal = test system: TK-10 renal
# ACHN renal = test system: ACHN renal
# A498 renal = test system: A498 renal
# CCRF-CEM leukemia = test system: CCRF-CEM leukemia
# MOLT-4 leukemia = test system: MOLT-4 leukemia
# SR leukemia = test system: SR leukemia
# SN12C renal = test system: SN12C renal
Structure (SMILES),growth (SK-MEL-2 melanoma),growth (EKVX NSCLC),growth (UO-31 renal),growth (TK-10 renal),growth (ACHN renal),growth (A498 renal),growth (CCRF-CEM leukemia),growth (MOLT-4 leukemia),growth (SR leukemia),growth (SN12C renal)
Nc1c(C(=O)Nc2ccccn2)sc2nc3c(cc12)CCCCC3,44.2%,37.8%,49%,71.9%,52.6%,25.9%,6.92% (active),15.5%,8.04% (active),–
COc1cc(/C=N/Nc2nc(-c3ccc(F)cc3)c(C#N)c(N3CCOCC3)n2)ccc1O,114%,–,81.7%,98.9%,91.3%,87.8%,84.1%,73.4%,74.9%,89.4%
COc1ccc(-c2nnc(N3CCN(C(=O)CN4CCN(c5ccccc5)CC4)CC3)nc2-c2ccc(OC)cc2)cc1,38.1%,–,26.9%,55.3%,26.1%,48%,9.28% (active),-25.7% (active),-32.5% (active),7.79% (active)
COC(=O)c1oc2c(C(=O)/C=C/c3ccc(OC)cc3)c(OCCCN3CCCCC3)ccc2c1C,53.5%,–,12.2%,35.2%,28%,83.6%,-46.2% (active),-31.4% (active),-31% (active),22.5%
CCOC(=O)/C(=C/c1c(-c2ccccc2)[nH]c2ccccc12)C(=O)c1ccc(Cl)cc1,61.8%,–,57.9%,82.2%,19.3%,73.7%,14.5%,1.71% (active),9.07% (active),56%
CN(C)c1ccc(-c2ccc3[nH]c(=O)nc(-c4ccc(F)cc4)c3c2)cn1,30.8%,–,52.9%,73.7%,52.3%,18.5%,12%,28.1%,18.3%,45.3%
COc1ccc(/C=C(/C(=O)N2CCCC2)c2cc(OC)c(OC)c(OC)c2)cc1,64.3%,–,44.5%,71.3%,54.5%,13.4%,14%,32.6%,19.7%,48.1%
COc1ccc(Cc2nc(C#N)c(N3CCN(c4ccc(F)cc4)CC3)o2)cc1,88.2%,–,81.7%,75.1%,103%,103%,83.7%,87.7%,88.9%,105%
COc1ccc(Sc2[nH]c(C(C)=O)c3ccccc23)cc1,57.8%,–,73.5%,58.9%,80.9%,-0.948% (active),39.6%,48.5%,8.36% (active),87.5%
CC(=O)O[C@@H]1C[C@]2(C)[C@H]3[C@H](O)C[C@@H]4C5=CC(C)(C)CC[C@]5(C)CC[C@@]4(C)[C@]3(C)CC[C@H]2C(C)(C)[C@H]1O,107%,–,84.1%,104%,102%,119%,106%,87.1%,87.1%,–
COc1ccc(C(=O)c2cc(F)c(F)c(OC)c2F)cc1OC(=O)CCl,25.9%,–,71.8%,88.2%,–,94.5%,32.8%,29.6%,–,–
Cc1cc(O)cc(O)c1N=NC1=NCCS1,98.3%,–,89.9%,135%,97.3%,-6.58% (active),101%,94.1%,97.1%,109%
CCCCn1c(=O)c(/C=C/C(=O)/C=C/c2ccc(OC)cc2)cc2cc(Cl)ccc21,84%,–,62.8%,112%,103%,91.6%,29.2%,44.4%,3.16% (active),75.9%
COc1ccc(C2C(c3ccccc3)C(=O)N2c2cc(OC)c(OC)c(OC)c2)cc1I (configuration not stated),56.3%,–,18.7%,75.1%,26.5%,-2.63% (active),7.6% (active),7.85% (active),8.89% (active),33%
